Results as given in the supplement of paper PMC3334620.
The full ranking holds about 33,000 sequences; the median of “E-score (-0.5 to 0.5)” is about -0.035, and the highest 2% start at about 0.34. Only a selection was taken, and the highest values are over-represented in it overall.

biological target: T1, Mot3 (UniProt P54785); assay: PBM E-score (8-mer binding enrichment) (E-score (-0.5 to 0.5)); higher = stronger / more preferred TF binding; settings: protein concentration: 200 nM; construct: GST-full length
T1 sequence: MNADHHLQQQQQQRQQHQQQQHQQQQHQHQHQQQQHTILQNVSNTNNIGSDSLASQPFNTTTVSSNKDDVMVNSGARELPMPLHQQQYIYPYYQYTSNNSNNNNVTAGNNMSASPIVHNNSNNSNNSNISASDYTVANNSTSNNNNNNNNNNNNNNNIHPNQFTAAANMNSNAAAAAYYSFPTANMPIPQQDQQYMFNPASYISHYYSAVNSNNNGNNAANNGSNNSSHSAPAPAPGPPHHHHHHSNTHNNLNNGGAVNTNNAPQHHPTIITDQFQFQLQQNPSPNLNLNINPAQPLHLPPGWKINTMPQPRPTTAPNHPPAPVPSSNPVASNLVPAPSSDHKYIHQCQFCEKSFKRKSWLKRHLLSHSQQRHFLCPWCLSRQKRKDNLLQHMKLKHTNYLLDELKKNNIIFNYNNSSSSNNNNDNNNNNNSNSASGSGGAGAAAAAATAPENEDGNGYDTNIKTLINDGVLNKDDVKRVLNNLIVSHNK
In short: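 Bound GST-tagged yeast transcription factors, applied at about 100-200 nM to double-stranded universal all-10-mer Agilent arrays, were detected with fluorescent anti-GST. Scans were normalised with masliner. A modified Wilcoxon-Mann-Whitney statistic, the E-score, was assigned to each ungapped eight-base word pooled with its reverse complement by the Universal PBM Analysis Suite.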

| Sequence | PBM E-score |
| --- | --- |
| AAGAGAAC | 0.0546 |
| CATGTAGC | 0.276 |
| TAGAGGCA | 0.389 |
| TACAGCGA | -0.184 |
| GGGTACGA | -0.148 |
| AAGCTATA | -0.00123 |
| CTGTAAAG | 0.24 |
| AACGTATG | 0.0662 |
| AGGAGGGG | -0.156 |
| ATTTAACG | 0.247 |
| ACCTTGTA | 0.338 |
| AATGCCTA | 0.359 |
| TAGTGACA | 0.124 |
| CTATTACA | 0.378 |
| GAAATACA | 0.328 |
| ACAAAGGG | -0.0152 |
| ATTATGTA | 0.339 |
| CGAGGCAC | 0.411 |
| CCAGGCCA | -0.29 |
| CAGACATG | 0.106 |
| AGGCACTG | 0.483 |
| GGTACCTA | 0.424 |
| AATACGCT | 0.188 |
| TGCCTACA | 0.487 |
| TGCCTAAA | 0.476 |

| Sequence | PBM E-score |
| --- | --- |
| CCTTAACA | 0.315 |
| ATAGGGAA | 0.00264 |
| ACATGCCC | 0.21 |
| AACATGTG | 0.278 |
| CAATGTAA | 0.34 |
| CGGGAAAC | -0.0422 |
| ACAGAACT | -0.0328 |
| AAGGTAAC | 0.339 |
| ACCAGCCA | -0.131 |
| AGGCAACC | 0.483 |
| CCAAGTCG | -0.155 |
| GGGCAAAA | 0.0722 |
| ACAACACA | 0.337 |
| GCCAGGCA | 0.436 |
| GCAATGGA | -0.00402 |
| CGCGTGCC | 0.433 |
| GACTGCAC | -0.0356 |
| CTAGGCAC | 0.485 |
| TACGCGAA | 0.221 |
| GTTCCTTA | 0.428 |
| GTAATTAC | 0.378 |
| GTGTGCAA | 0.128 |
| CCGCAGGC | 0.272 |
| ATTGCCCA | 0.0652 |
| CCTTAAGA | 0.0196 |

| Sequence | PBM E-score |
| --- | --- |
| CAAGTCGG | -0.254 |
| GGCGCCCC | -0.0368 |
| CACTGGTA | -0.00383 |
| ACGTGTAT | 0.356 |
| AACACGTA | 0.32 |
| ACCACGGC | -0.108 |
| CTAAAGGC | 0.35 |
| CGGGTACC | 0.0123 |
| ACCTTCCT | 0.0149 |
| CCTGTAAG | 0.282 |
| ATAAACCG | -0.195 |
| GCCCGGTA | -0.0651 |
| ACAAGTGC | 0.201 |
| CTACATTC | 0.0249 |
| ATCAGGAT | -0.12 |
| CTGAGCCC | -0.191 |
| CGATGGCC | -0.268 |
| ATGTTAAA | 0.392 |
| CAGTGCGC | -0.292 |
| AGGCAATA | 0.472 |
| ACCAAATC | -0.166 |
| CCTGTGTC | 0.194 |
| CAAGGAAG | -0.00272 |
| AAAACTCA | 0.0802 |
| CAACAGTC | -0.167 |

| Sequence | PBM E-score |
| --- | --- |
| ACCTCTTG | -0.0648 |
| ATTGTGTC | 0.139 |
| AGTACATA | 0.362 |
| TCTGGTCA | -0.0723 |
| AGCGTGAA | -0.0361 |
| GATGTAGA | 0.195 |
| ACGCACGG | 0.0438 |
| CTAGGAGC | -0.225 |
| AATCAGGT | 0.153 |
| CTTACGCA | 0.301 |
| GTCTCATA | -0.0702 |
| GGGCAACC | -0.175 |
| GCAAAAAA | 0.203 |
| GTATGTGA | 0.0776 |
| GCTGGATA | 0.0442 |
| GCCTGTTA | 0.35 |
| TTTACAAA | 0.331 |
| ATTGTGTA | 0.346 |
| AGTTAGAT | 0.0673 |
| CCCGTTGA | -0.205 |
| CAGGTACA | 0.406 |
| GTGGCGCA | -0.0264 |
| ATTAGCCA | -0.147 |
| GAAAGGGA | 0.0421 |
| CATTTCGG | -0.063 |

| Sequence | PBM E-score |
| --- | --- |
| AGGTACTC | 0.333 |
| GACCTAAA | -0.086 |
| AGGTACAC | 0.366 |
| AAGGTCTG | -0.0775 |
| GATCTCTA | -0.137 |
| GGGCACAA | 0.0559 |
| AGCCTCCA | -0.369 |
| CCTTAAGC | 0.0192 |
| CTACAGGC | 0.354 |
| AATGAGCC | -0.238 |
| ACACGTGG | 0.236 |
| GAGTTAAC | 0.0651 |
| GAATACTC | -0.0747 |
| AAGGCTCG | 0.235 |
| GCTAGGCC | -0.374 |
| CTTGTGTA | 0.333 |
| TGTGTAAA | 0.416 |
| CAAGAGGA | 0.038 |
| TTCGGCAA | 0.0952 |
| GGAAGGCA | 0.482 |
| AACACAGC | 0.268 |
| AGAGGCGA | -0.227 |
| AACTGGAT | -0.153 |
| CGCAGGAA | 0.356 |
| GACCTGAA | -0.107 |

| Sequence | PBM E-score |
| --- | --- |
| ACGTCTCT | 0.0141 |
| AAGGAAAC | 0.423 |
| TCTAGGAA | 0.315 |
| ACTGTGTG | 0.185 |
| ACCCGTGC | -0.0819 |
| GGACAGCA | -0.224 |
| AGTTAACA | 0.279 |
| CTTTTACC | 0.141 |
| CATTTGGG | -0.173 |
| CTTTTCGA | -0.07 |
| AGCCCGAT | -0.195 |
| TGGGCAAA | -0.0148 |
| GAAATGTA | 0.0874 |
| TCATGTAA | 0.414 |
| ATGGTTGA | -0.153 |
| GGGTAAAA | 0.112 |
| CTTACAGC | 0.00061 |
| AAAGGTTC | 0.12 |
| CGTTTGTC | -0.0445 |
| AAGGCAGA | 0.0903 |
| ACTTTCCG | -0.182 |
| GTGAGAGA | 0.0715 |
| ATATGTAG | 0.202 |
| AGCCTAAA | 0.178 |
| GGGTACCA | -0.0217 |

| Sequence | PBM E-score |
| --- | --- |
| AATAGGCT | 0.161 |
| CGCGTTAA | 0.368 |
| CTAAGGAC | -0.231 |
| CAAGGTAA | 0.258 |
| AGGGAAAT | -0.0244 |
| CGACATAA | 0.0835 |
| ACGATCCA | -0.0439 |
| AAAGCCGG | -0.133 |
| AGGCATGG | 0.229 |
| CCGTGTTC | 0.27 |
| CTCTACCA | -0.192 |
| GTATCGTA | 0.197 |
| CATGTTTA | 0.371 |
| CAGGCAAC | 0.489 |
| GAGGGAAA | -0.199 |
| CGGCAACA | 0.0868 |
| CCGAAGAC | -0.306 |
| GTAAGGGA | 0.145 |
| CGTGTATC | 0.262 |
| CTGCCTGC | 0.336 |
| CTACACTA | 0.135 |
| ATTAAGGA | 0.0441 |
